# Results taken from PubChem BioAssay AID1009 (NMMLSC, 2008).
# About 200 (0.11%) of roughly 190,000 compounds were called active. No stated cut-off is given here; in the data, active means inhibition above about 40%. What follows is part of a selection rich in actives, with near analogues and random picks from the rest.
# Molecular target: Induced myeloid leukemia cell differentiation protein Mcl-1 (Homo sapiens) (UniProt Q07820)
# Assay: inhibitors of Bim peptide binding to Mcl-1, primary screen, biochemical, bead-based flow cytometry, multiplex (AID 1009);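 further: 0% = no compound tracer wells and 100% = peptide blocker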
# Conditions: Bim peptide-Mcl-1 binding, at 10 µM, hits give high values
# Induced myeloid leukemia cell differentiation protein Mcl-1 (Homo sapiens), sequence (Q07820 whole entry, looked up): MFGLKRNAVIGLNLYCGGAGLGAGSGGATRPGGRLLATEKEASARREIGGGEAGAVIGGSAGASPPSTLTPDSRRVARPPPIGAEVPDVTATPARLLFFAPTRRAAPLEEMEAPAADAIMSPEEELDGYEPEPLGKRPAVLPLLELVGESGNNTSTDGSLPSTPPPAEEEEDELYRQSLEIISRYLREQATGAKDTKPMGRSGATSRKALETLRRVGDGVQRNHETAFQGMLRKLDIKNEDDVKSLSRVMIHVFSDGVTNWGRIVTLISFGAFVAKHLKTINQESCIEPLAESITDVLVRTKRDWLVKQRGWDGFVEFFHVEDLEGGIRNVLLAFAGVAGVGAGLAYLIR
row,SMILES,inhibition
1,C/C(=N/OC(=O)c1c(-c2c(F)cccc2Cl)noc1C)c1cnccn1,-2% (inactive)
2,Cc1nc2cc(NCc3cccs3)ccc2n1C,-1% (inactive)
3,COC(=O)CNC(=O)c1ccc(OC2CCN(C(=O)C3CC3)CC2)cc1,-2% (inactive)
4,Cc1cc(C)n2nc(SCC(=O)NC(=O)NCc3ccco3)nc2n1,0% (inactive)
5,CCCCC1S/C(=N/N=C/c2cccs2)NC1=O (centres undefined),-1% (inactive)
6,CCCc1nc2c([nH]1)C(c1cccnc1)C(C#N)=C(N)O2 (centres undefined),-3% (inactive)
7,CC(=O)c1ccccc1NC(=O)CC1(CC(=O)O)CCCCC1,0% (inactive)
8,Cc1ccc(S(=O)(=O)NC(=O)COc2ccccc2C)cc1,51% (active)
9,O=C(Nc1nnc(-c2ccco2)o1)c1ccc(S(=O)(=O)N2CCOCC2)cc1,0% (inactive)
10,CCC(=O)N1c2ccccc2NC2=C(C(=O)CCC2)C1c1ccco1 (centres undefined),0% (inactive)
11,COC(=O)C1=C(C)N(C(C)c2ccccc2)C(=O)/C1=C\c1ccco1 (centres undefined),-2% (inactive)
12,C=CCN(Cc1nc(-c2cc(OC)c3c(c2)OCO3)oc1C)C1CCS(=O)(=O)C1 (centres undefined),-1% (inactive)
13,CCOC(=O)c1c(-c2cccc(N)c2)cn2ccccc12,0% (inactive)
14,Oc1ccc(-c2nncn2-c2ccccc2)cc1,0% (inactive)
15,CCOC(=O)c1sc(=NC(=O)/C=C/c2cccs2)n(C)c1C,3% (inactive)
16,c1ccc2sc(NN=C3CCCC3)nc2c1,0% (inactive)
17,COc1ccc(C(=O)N2CCC(C(=O)Nc3ccc(C)cc3)CC2)cc1,-3% (inactive)
18,CCO[C@H]1OC(C(=O)N2CCCCCCC2)=C[C@@H](c2ccc(C(F)(F)F)cc2)[C@@H]1CCCO,-4% (inactive)
19,O=C(/C=C/c1cnc2ccccc2n1)NC1CCCCCC1,-22% (inactive)
20,COc1ccnc(Oc2ccccc2)c1-c1ncn[nH]1,-2% (inactive)
21,N#Cc1ccc(-c2nc3cc(C#N)c(C#N)cc3nc2-c2ccccc2)cc1C#N,1% (inactive)
22,Nc1[nH][nH]c(=O)c1N=Nc1ccc2c(c1)OCO2,0% (inactive)
23,COc1cc(C(O)c2nc3ccccc3n2C)cc(OC)c1OC (centres undefined),0% (inactive)
24,CCC(=O)NCc1cc(-c2nn(C)c(=O)c3ccccc23)ccc1OC,-1% (inactive)
25,COc1ccc(C(=O)NC2(C(F)(F)F)NC(=O)N(CCCc3ccccc3)C2=O)c(OC)c1OC (centres undefined),-3% (inactive)

row,SMILES,inhibition
1,C=CCC(CC=C)(C(N)=O)c1ccccc1,3% (inactive)
2,COCCCNC(=S)N1CCCC(c2nc3cc(C)c(C)cc3[nH]2)C1 (centres undefined),6% (inactive)
3,Cc1ccc(S(=O)(=O)N(C)CC(=O)N2CCc3ccccc32)cc1,41% (active)
4,O=C(NCCCN1CCOCC1)c1ccc(N2CCCC2)c([N+](=O)[O-])c1,0% (inactive)
5,O=C(NCc1ccc(F)cc1)C(c1ccccc1)N(C(=O)c1csnn1)C1CC1 (centres undefined),-1% (inactive)
6,CC1CCC(C(C)C)C(=O)/C1=C\c1ccc(NC(=O)CCC(=O)O)cc1 (centres undefined),0% (inactive)
7,O=C(/C=C/c1ccc(Cl)cc1)N1CCN(c2ccccc2[N+](=O)[O-])CC1,-1% (inactive)
8,O=c1cc(CO)oc(C(Nc2cccc([N+](=O)[O-])c2)c2ccccn2)c1O (centres undefined),-4% (inactive)
9,CN(C)c1ccc(/C=N\S(=O)(=O)c2ccccc2)cc1,-6% (inactive)
10,CCN(CC)C(=O)C(=O)c1cn(CC(=O)NCc2ccc3c(c2)OCO3)c2ccccc12,0% (inactive)
11,CC1(C)CN(c2ccc(-c3ccnc4ncnn34)cc2)C1=O,-1% (inactive)
12,Cc1ccc(C(=O)O)cc1N1C(=O)CCCC1=O,0% (inactive)
13,Cc1ccc(CN2CCN(Cc3ccccc3-c3ccco3)CC2CCO)o1 (centres undefined),-1% (inactive)
14,O=C(Nc1ccc(F)cc1)C1CCN(C(=O)c2ccc([N+](=O)[O-])cc2)CC1,0% (inactive)
15,COc1ccc(S(=O)(=O)NC(C)C)cc1C(=O)NC1CCCCC1,-1% (inactive)
16,COc1ccc(Cl)cc1N(CC(=O)N/N=C/c1ccc(OCC(N)=O)cc1)S(C)(=O)=O,1% (inactive)
17,CCN(CC)S(=O)(=O)c1ccc(N2CCOCC2)c(NC(=O)C2COc3ccccc3O2)c1 (centres undefined),2% (inactive)
18,Cc1ccc2nc(C)cc(N/N=C/c3ccc(F)cc3)c2c1,0% (inactive)
19,Cn1c(-c2sccc2OCc2cccc(C(F)(F)F)c2)n[nH]c1=S,-4% (inactive)
20,O=C(COC(=O)CCCSc1nc2ccccc2[nH]1)Nc1ccc(Oc2ccccc2)cc1,2% (inactive)
21,CC(CO)NCC12CC3CC(CC(C3)C1)C2 (centres undefined),0% (inactive)
22,CC(=O)N1CCN(S(=O)(=O)c2c(F)cc(F)c(Cl)c2F)CC1,-1% (inactive)
23,CC(=O)Nc1ccc(S(=O)(=O)N(C)c2ccc(OCC(=O)OCC(=O)N3CCCCC3)cc2)cc1,-2% (inactive)
24,CCCNC(=O)OC[C@H]1O[C@H](CCO/N=C/[C@@H](NS(=O)(=O)c2ccc(C)cc2)[C@H](C)/C=C/CC(=O)OC)C=C[C@@H]1Oc1ccc(OC)cc1,-2% (inactive)
